For 13 compounds, Potency results are on record in PubChem BioAssay (NCATS).

Results filed as inconclusive are left out. Active and inactive are the calls of the source. Calls follow the shape of the dose curve; as a rule, active = well fitted curve in the direction sought with a large enough effect; inconclusive = small, poorly fitted or top-dose-only effect, or another doubt; inactive = no such curve, though single readings can be large; an effect the other way counts as inactive or inconclusive.

Assay [1] in a line: qHTS of pediatric cancer cell lines to identify multiple opportunities for drug repurposing: Confirmatory screen for NB-EBc1 cells (AID 1347115).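 Also: cells exposed to compound for 48 h before the viability read; nearly all actives have a fitted effect of over 45% in size.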 Also: potency is read from the fitted curve at half-maximal effect. In a few lines: (§1)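 Cells (500-1,000/well) rested 5 h, then received compounds for 48 h; metabolically active cells were measured by CellTiter-Glo luminescence. Final concentrations spanned up to 46 µM (MIPE, 11-point) or 0.59 nM-46 µM (NPC, 8-point) in primary screens, 11-point in follow-ups.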
A general note: Quantitative high-throughput screening tests each substance at several concentrations.

Assay [2] can be described thus: qHTS of pediatric cancer cell lines to identify multiple opportunities for drug repurposing: Confirmatory screen for SJ-GBM2 cells (AID 1347116). Also: nearly all actives have a fitted effect of over 60% in size. Also: potency is read from the fitted curve at half-maximal effect. In outline:
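Viability measured as metabolically active cells via CellTiter-Glo luminescence following 48 hours of compound exposure, 11-point dilutions in confirmatory testing. 500-1,000 cells/well plated 5 hours before dosing; controls were DMSO and 2.3 µM bortezomib.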

Assay [3] in a line: qHTS of pediatric cancer cell lines to identify multiple opportunities for drug repurposing: Confirmatory screen for BT-37 cells (AID 1347117). Also: nearly all actives have a fitted effect of over 55% in size. Also: potency is read from the fitted curve at half-maximal effect. In a few lines: as §1
A short description of assay [4]: qHTS of pediatric cancer cell lines to identify multiple opportunities for drug repurposing: Confirmatory screen for MG 63 (6-TG R) cells (AID 1347119). Also: nearly all actives have a fitted effect of over 55% in size. Also: potency is read from the fitted curve at half-maximal effect. In outline:
as §1

Assay [5] is described as follows: qHTS of pediatric cancer cell lines to identify multiple opportunities for drug repurposing: Confirmatory screen for control Hh wild type fibroblast cells (AID 1347121). Also: nearly all actives have a fitted effect of over 70% in size. Also: potency is read from the fitted curve at half-maximal effect. In outline: as §1
Assay [6] can be described thus: qHTS of pediatric cancer cell lines to identify multiple opportunities for drug repurposing: Confirmatory screen for U-2 OS cells (AID 1347122). Also: nearly all actives have a fitted effect of over 65% in size. Also: potency is read from the fitted curve at half-maximal effect. In outline:
as §1

Assay [7] can be described thus: qHTS of pediatric cancer cell lines to identify multiple opportunities for drug repurposing: Confirmatory screen for Rh41 cells (AID 1347123).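 Also: 48 h compound exposure; nearly all actives have a fitted effect of over 60% in size.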 Also: potency is read from the fitted curve at half-maximal effect. In outline:
as §1

Assay [8] in a line: qHTS of pediatric cancer cell lines to identify multiple opportunities for drug repurposing: Confirmatory screen for Rh30 cells (AID 1347126). Also: nearly all actives have a fitted effect of over 55% in size. Also: potency is read from the fitted curve at half-maximal effect. In a few lines:
as §1

The nature of assay [9]: qHTS of pediatric cancer cell lines to identify multiple opportunities for drug repurposing: Confirmatory screen for Saos-2 cells (AID 1347127). Also: nearly all actives have a fitted effect of over 60% in size. Also: potency is read from the fitted curve at half-maximal effect. In a few lines: as §1
The nature of assay [10]: qHTS of pediatric cancer cell lines to identify multiple opportunities for drug repurposing: Confirmatory screen for OHS-50 cells (AID 1347128).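 Also: compound exposure lasted 48 h at 37 degrees C; nearly all actives have a fitted effect of over 55% in size.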 Also: potency is read from the fitted curve at half-maximal effect. In outline: as §1
The nature of assay [11]: qHTS of pediatric cancer cell lines to identify multiple opportunities for drug repurposing: Confirmatory screen for SK-N-SH cells (AID 1347129).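 Also: cells exposed to compound for 48 h before viability read; nearly all actives have a fitted effect of over 60% in size.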 Also: potency is read from the fitted curve at half-maximal effect. In outline: as §1
Assay [12] relates to Zika virus NS2B-NS3 protease. The assay can be described thus: Primary screen GU AMC qHTS for Zika virus inhibitors (AID 1347154). Also: nearly all actives have a fitted effect of over 70% in size. In outline: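 Fluorogenic AMC-substrate cleavage by noncovalent NS2B-NS3 protease complex (25 nM, pH 8.0 Tris buffer with Tween 20) followed for 15 minutes at room temperature (~20% conversion). Percent inhibition from ex340/em450 signal change, fitted by 4-parameter Hill equation.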

Assay [13] in a line: qHTS of pediatric cancer cell lines to identify multiple opportunities for drug repurposing: Confirmatory screen for Rh18 cells (AID 1347125). Also: nearly all actives have a fitted effect of over 55% in size. Also: potency is read from the fitted curve at half-maximal effect. In a few lines: as §1
Assay [14] can be described thus: qHTS of pediatric cancer cell lines to identify multiple opportunities for drug repurposing: Confirmatory screen for TC32 cells (AID 1347118).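 Also: cells exposed to compound for 48 h before the read; nearly all actives have a fitted effect of over 65% in size.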 Also: potency is read from the fitted curve at half-maximal effect. In outline:
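Measured quantity: luminescence from CellTiter-Glo, reflecting metabolically active TC32 cells following 48 h of compound. Curves came straight from multi-point titrations, with 8 or 11 points in primary and 11 in confirmatory screening.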

Assay [15] can be described thus: qHTS of pediatric cancer cell lines to identify multiple opportunities for drug repurposing: Confirmatory screen for RD cells (AID 1347124).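 Also: cells exposed to compound for 48 h before viability readout; nearly all actives have a fitted effect of over 65% in size.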 Also: potency is read from the fitted curve at half-maximal effect. In outline: as §1

In the case of `CC[C@H]1CN2CCc3cc(OC)c(OC)cc3[C@H]2C[C@@H]1C[C@@H]1NCCc2cc(OC)c(OC)cc21`, the Potency in assay [1] is 657 nM (active); in assay [2] it was 522 nM (active); in assay [3] it was 293 nM (active); in assay [4], 827 nM (active); in assay [6] it was 928 nM (active); in assay [7], 1470 nM (active). For the same compound, the Potency is 5850 nM (active) in [8], 928 nM (active) in assay [9], 414 nM (active) in [10] and 332 nM (active) in assay [11]. Moreover, the Potency entry in [5] and in assay [12] was “inactive” in each case.
In the case of `C[C@@H](Oc1cc(-n2cnc3ccc(CN4CCN(C)CC4)cc32)sc1C(N)=O)c1ccccc1C(F)(F)F`, the Potency in assay [1] is 240 nM (active); in [2], 10400 nM (active); in assay [3] it was 240 nM (active); in [4] it was 60.3 nM (active); in assay [5] it was 42700 nM (active); in [7], 4140 nM (active). The Potency was 47900 nM (active) in assay [13], 13100 nM (active) in [8], 75.9 nM (active) in [10] and 13200 nM (active) in [11]. Besides, in assay [12], the Potency entry is “inactive”.
With `CC(C)c1cc(-c2n[nH]c(=O)n2-c2ccc3c(ccn3C)c2)c(O)cc1O`, the Potency entry in assay [1], in [2], in [3], in [14], in assay [5] and in [10] was “inactive” throughout. Moreover, in [11], the Potency result is “inactive”.
As to `NC(=O)Nc1cc(-c2cccc(F)c2)sc1C(=O)N[C@H]1CCCNC1`, the Potency is 1650 nM (active) in [1]; 1040 nM (active) in assay [2]; 827 nM (active) in [3]; 737 nM (active) in assay [14]; 1040 nM (active) in [4]; 20800 nM (active) in assay [5]. Further, the Potency was 1170 nM (active) in assay [6]; 1470 nM (active) in assay [7]; 6570 nM (active) in [13]; 1650 nM (active) in [9]; 737 nM (active) in assay [10]; 3720 nM (active) in [11].
For the compound `Cc1[nH]c2ccccc2c1CCNCc1ccc(C=CC(=O)NO)cc1`, the Potency in assay [1] was 369 nM (active); in assay [3] it was 165 nM (active); in assay [14], 117 nM (active); in assay [4], 165 nM (active); in assay [7] it was 4.1 nM (active); in assay [13], 165 nM (active). For the same compound, the Potency in [9] was 233 nM (active); in [10], 293 nM (active); in assay [11], 469 nM (active). The Potency entry in assay [2] and in [12] was “inactive” in each case.
Take `COc1cccc(Nc2c(C(N)=O)cnc3c(C)cc(S(=O)(=O)c4cccc(C(=O)N(C)C)c4)cc23)c1`: the Potency result in assay [1], in assay [2], in [3], in assay [4], in [5] and in [6] was “inactive” each time. For the same compound, the Potency entry in [9], in assay [10], in assay [11] and in assay [12] was “inactive” in each case.
As to `CNC(=O)c1ccc(N2C(=S)N(c3cnc(C#N)c(C(F)(F)F)c3)C(=O)C23CCC3)cc1F`, the Potency result in [1], in assay [2], in assay [3], in assay [4], in [5] and in assay [6] was “inactive” each time. Also, the Potency result in [7], in assay [15], in [13], in assay [8], in [9] and in assay [10] was “inactive” in each case. For the same compound, the Potency result in [11] and in assay [12] was “inactive” in each case.
Turning to `CN(C)Cc1c(C(=O)NCCOc2ccc(C(=O)NO)cc2)oc2ccccc12`, the Potency in assay [1] was 1850 nM (active); in assay [2], 1470 nM (active); in assay [3] it was 1170 nM (active); in [14], 737 nM (active); in assay [4], 1470 nM (active); in [6], 657 nM (active). For the same compound, the Potency in [7] was 293 nM (active); in [15], 1650 nM (active); in assay [13], 827 nM (active); in assay [8], 1650 nM (active); in assay [9] it was 1470 nM (active); in assay [10] it was 1650 nM (active). Moreover, the Potency in assay [11] is 3720 nM (active). Besides, the Potency result in assay [12] was “inactive”.
Turning to `COc1ccc(F)c(F)c1C(=O)c1cnc(NC2CCN(S(C)(=O)=O)CC2)nc1N`, the Potency entry in assay [1], in assay [5], in [8] and in [12] was “inactive” in each case. Moreover, the Potency in [2] is 827 nM (active); in assay [3], 2330 nM (active); in [14], 2080 nM (active); in assay [6], 3290 nM (active); in assay [7], 2330 nM (active); in assay [10], 2330 nM (active). Further, in [11], the Potency is 2350 nM (active).
In the case of `COc1cc2c(Oc3ccc(NC(=O)C4(C(=O)Nc5ccc(F)cc5)CC4)cc3F)ccnc2cc1OCCCN1CCOCC1`, the Potency in [1] is 13100 nM (active); in assay [2], 5220 nM (active); in [3] it was 10400 nM (active); in [14], 1850 nM (active); in [4], 7370 nM (active); in assay [5] it was 20800 nM (active). Further, the Potency in assay [6] is 8270 nM (active); in assay [7], 7370 nM (active); in assay [15] it was 10400 nM (active); in [13], 7370 nM (active); in assay [9] it was 4140 nM (active); in [10], 3690 nM (active). For the same compound, the Potency in assay [11] is 1870 nM (active). Further, the Potency result in [12] was “inactive”.
Consider `COc1ccc(-c2cc3c(C)nc(N)nc3n(C3CCC(OCCO)CC3)c2=O)cn1` (centres undefined), for which the Potency result in assay [1], in [2], in assay [3], in assay [4], in [5] and in [6] was “inactive” in each case. Besides, the Potency entry in [15], in assay [13], in assay [8], in assay [9], in assay [10] and in assay [11] was “inactive” in each case. Also, in assay [12], the Potency entry is “inactive”.
For `CC1=C(CO)C(=O)O[C@@H]([C@@H](C)[C@H]2CC[C@H]3[C@@H]4C[C@H]5O[C@]56[C@@H](O)C=CC(=O)[C@]6(C)[C@@H]4CC[C@]23C)C1`, the Potency result in assay [1], in [2], in [3], in [14], in assay [4] and in assay [5] was “inactive” each time. Also, the Potency entry in assay [6], in assay [7], in [9], in assay [11] and in [12] was “inactive” throughout.
As for `CNC(=O)c1ccccc1Nc1nc(Nc2ccc(N3CCOCC3)cc2OC)ncc1Cl`, the Potency in assay [1] is 8270 nM (active); in assay [2] it was 9270 nM (active); in [3], 13100 nM (active); in [14], 827 nM (active); in assay [4], 261 nM (active); in assay [6] it was 13100 nM (active). The Potency is 928 nM (active) in [7]; 4140 nM (active) in assay [13]; 1470 nM (active) in assay [9]; 2930 nM (active) in assay [10]; 1180 nM (active) in assay [11]. Also, the Potency result in assay [5], in assay [8] and in [12] was “inactive” each time.
